The results in this text go back to paper PMC11006913.

Assay in all cases: PBM; 200 nM protein, PBS
Holding throughout (conditions): dsDNA, one strand shown

Assay [1] deals with T1, VENTX (Homo sapiens, UniProt O95231 78-163, R121Q).
T1 sequence: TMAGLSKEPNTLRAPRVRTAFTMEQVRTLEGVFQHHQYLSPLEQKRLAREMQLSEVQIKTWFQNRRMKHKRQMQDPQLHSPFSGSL

Assay [2] deals with HOXC9 (Homo sapiens, UniProt P31274 178-260, K195R).
In assay [3] the target is T2, VENTX (Homo sapiens, UniProt O95231 78-163).
T2 sequence: T1 sequence with Q44R

The target of assay [4] is T3, VENTX (Homo sapiens, UniProt O95231 78-163, Y115F).
T3 sequence: T1 sequence with Y38F, Q44R

For assay [5], the target named is HOXC9 (Homo sapiens, UniProt P31274 178-260).
HOXC9 (Homo sapiens, UniProt P31274 178-260), sequence (P31274 178-260): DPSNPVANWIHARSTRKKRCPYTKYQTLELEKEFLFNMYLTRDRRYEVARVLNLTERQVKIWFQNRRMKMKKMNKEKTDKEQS
Assay [6] addresses HOXC9 (Homo sapiens, UniProt P31274 178-260, R193K).
The target of assay [7] is VAX1 (Homo sapiens, UniProt Q5SQQ9 86-172).
VAX1 (Homo sapiens, UniProt Q5SQQ9 86-172), sequence (Q5SQQ9 86-172): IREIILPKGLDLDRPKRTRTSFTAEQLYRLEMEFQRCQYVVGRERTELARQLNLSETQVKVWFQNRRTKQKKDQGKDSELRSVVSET
Assay [8] deals with HOXC9 (Homo sapiens, UniProt P31274 178-260, R222W).
HOXC9 (Homo sapiens, UniProt P31274 178-260, R222W), sequence (P31274 178-260 R222W): as the sequence (P31274 178-260) above, with R45W counted along it
For assay [9], the target named is VAX1 (Homo sapiens, UniProt Q5SQQ9 86-172, T142I).
VAX1 (Homo sapiens, UniProt Q5SQQ9 86-172, T142I), sequence (Q5SQQ9 86-172 T142I): as the sequence (Q5SQQ9 86-172) above, with T57I counted along it
In assay [10] the target is VAX1 (Homo sapiens, UniProt Q5SQQ9 86-172, K157R).
VAX1 (Homo sapiens, UniProt Q5SQQ9 86-172, K157R), sequence (Q5SQQ9 86-172 K157R): as the sequence (Q5SQQ9 86-172) above, with K72R counted along it
Assay [11] concerns the target HOXB9 (Homo sapiens, UniProt P17482 171-250, T197M).
In assay [12] the target is HOXB9 (Homo sapiens, UniProt P17482 171-250).
HOXB9 (Homo sapiens, UniProt P17482 171-250), sequence (P17482 171-250): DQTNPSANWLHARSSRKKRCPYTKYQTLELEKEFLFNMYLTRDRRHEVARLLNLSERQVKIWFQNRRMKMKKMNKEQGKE
For assay [13], the target named is HOXD13 (Homo sapiens, UniProt P35453 263-343, T313R).
HOXD13 (Homo sapiens, UniProt P35453 263-343, T313R), sequence (P35453 263-343 T313R): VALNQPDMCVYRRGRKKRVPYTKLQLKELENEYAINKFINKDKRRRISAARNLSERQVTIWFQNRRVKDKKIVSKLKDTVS
The target of assay [14] is HOXD13 (Homo sapiens, UniProt P35453 263-343).
HOXD13 (Homo sapiens, UniProt P35453 263-343), sequence (P35453 263-343): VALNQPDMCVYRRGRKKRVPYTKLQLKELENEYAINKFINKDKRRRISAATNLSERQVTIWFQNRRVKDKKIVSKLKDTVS
Assay [15] concerns the target HOXD13 (Homo sapiens, UniProt P35453 263-343, T313A).
Assay [16] deals with HOXB9 (Homo sapiens, UniProt P17482 171-250, R186Q).
HOXB9 (Homo sapiens, UniProt P17482 171-250, R186Q), sequence (P17482 171-250 R186Q): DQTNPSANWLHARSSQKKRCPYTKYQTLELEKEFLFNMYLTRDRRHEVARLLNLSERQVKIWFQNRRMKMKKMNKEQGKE
Assay [17] deals with T4, SIX6 (Homo sapiens, UniProt O95475 114-200, L167I).
T4 sequence: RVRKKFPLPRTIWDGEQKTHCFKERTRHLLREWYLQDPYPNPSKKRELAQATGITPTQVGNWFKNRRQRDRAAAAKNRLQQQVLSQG

Assay [18] concerns the target T5, SIX6 (Homo sapiens, UniProt O95475 114-200, L143V).
T5 sequence: T4 sequence with L30V, I54L

The target of assay [19] is HOXC10 (Homo sapiens, UniProt Q9NYD6 254-340).
HOXC10 (Homo sapiens, UniProt Q9NYD6 254-340), sequence (Q9NYD6 254-340): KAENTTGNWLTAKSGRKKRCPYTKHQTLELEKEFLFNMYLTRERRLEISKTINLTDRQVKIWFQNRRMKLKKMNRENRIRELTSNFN
Assay [20] deals with T6, SIX6 (Homo sapiens, UniProt O95475 114-200, H141N).
T6 sequence: T4 sequence with H28N, I54L

The target in assay [21] is T7, SIX6 (Homo sapiens, UniProt O95475 114-200, T165P).
T7 sequence: T4 sequence with T52P, I54L

In assay [22] the target is T8, SIX6 (Homo sapiens, UniProt O95475 114-200, L167M).
T8 sequence: T4 sequence with I54M

Assay [23] concerns the target T9, SIX6 (Homo sapiens, UniProt O95475 114-200, L143M).
T9 sequence: T4 sequence with L30M, I54L

In assay [24] the target is T10, SIX6 (Homo sapiens, UniProt O95475 114-200, L143I).
T10 sequence: T4 sequence with L30I, I54L

Assay [25] concerns the target T11, SIX6 (Homo sapiens, UniProt O95475 114-200, T165G).
T11 sequence: T4 sequence with T52G, I54L

The target in assay [26] is T12, SIX6 (Homo sapiens, UniProt O95475 114-200, T139Q).
T12 sequence: T4 sequence with T26Q, I54L

The target in assay [27] is T13, SIX6 (Homo sapiens, UniProt O95475 114-200, T165A).
T13 sequence: T4 sequence with T52A, I54L

For assay [28], the target named is HOXC10 (Homo sapiens, UniProt Q9NYD6 254-340, K271E).
HOXC10 (Homo sapiens, UniProt Q9NYD6 254-340, K271E), sequence (Q9NYD6 254-340 K271E): as the sequence (Q9NYD6 254-340) above, with K18E counted along it
Assay [29] deals with T14, SIX6 (Homo sapiens, UniProt O95475 114-200, L167V).
T14 sequence: T4 sequence with I54V

The target in assay [30] is PROP1 (Homo sapiens, UniProt O75360 56-141).
PROP1 (Homo sapiens, UniProt O75360 56-141), sequence (O75360 56-141): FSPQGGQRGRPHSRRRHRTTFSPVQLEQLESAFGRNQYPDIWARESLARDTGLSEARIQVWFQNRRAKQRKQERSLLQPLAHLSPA
In assay [31] the target is T15, SIX6 (Homo sapiens, UniProt O95475 114-200).
T15 sequence: T4 sequence with I54L

The target of assay [32] is PROP1 (Homo sapiens, UniProt O75360 56-141, R99H).
PROP1 (Homo sapiens, UniProt O75360 56-141, R99H), sequence (O75360 56-141 R99H): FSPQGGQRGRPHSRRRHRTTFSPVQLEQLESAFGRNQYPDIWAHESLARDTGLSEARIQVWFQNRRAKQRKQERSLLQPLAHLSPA
Assay [33] deals with T16, SIX6 (Homo sapiens, UniProt O95475 114-200, T165I).
T16 sequence: T4 sequence with T52I, I54L

Assay [34] concerns the target PROP1 (Homo sapiens, UniProt O75360 56-141, F88S).

Numbering of substitutions follows the chain as printed.

HOXC9 (Homo sapiens, UniProt P31274 178-260, R193K), sequence (P31274 178-260 R193K): as the sequence (P31274 178-260) above, with R16K counted along it
HOXC9 (Homo sapiens, UniProt P31274 178-260, K195R), sequence (P31274 178-260 K195R): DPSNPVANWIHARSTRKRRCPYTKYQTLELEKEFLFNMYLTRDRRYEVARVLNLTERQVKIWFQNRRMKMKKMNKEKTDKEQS
HOXB9 (Homo sapiens, UniProt P17482 171-250, T197M), sequence (P17482 171-250 T197M): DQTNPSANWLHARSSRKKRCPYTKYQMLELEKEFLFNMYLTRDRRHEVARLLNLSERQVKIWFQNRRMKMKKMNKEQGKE
PROP1 (Homo sapiens, UniProt O75360 56-141, F88S), sequence (O75360 56-141 F88S): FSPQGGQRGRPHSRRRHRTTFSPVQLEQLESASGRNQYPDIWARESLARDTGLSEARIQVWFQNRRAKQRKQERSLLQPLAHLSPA
HOXD13 (Homo sapiens, UniProt P35453 263-343, T313A), sequence (P35453 263-343 T313A): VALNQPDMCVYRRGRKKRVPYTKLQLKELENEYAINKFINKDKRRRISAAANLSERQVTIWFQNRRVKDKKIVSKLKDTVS

With CCGGGAGG, the binding signal was 8.1 upbm affinity estimate (log intensity, higher = more binding, comparable within an allelic series) with VENTX [1]; 9.54 upbm affinity estimate (log intensity, higher = more binding, comparable within an allelic series) with HOXC9 [2]; 7.94 upbm affinity estimate (log intensity, higher = more binding, comparable within an allelic series) with VENTX [3]; 8.13 upbm affinity estimate (log intensity, higher = more binding, comparable within an allelic series) with VENTX [4]; 9.63 upbm affinity estimate (log intensity, higher = more binding, comparable within an allelic series) in the assay with HOXC9 [5]; 9.49 upbm affinity estimate (log intensity, higher = more binding, comparable within an allelic series) with HOXC9 [6]. Also, the binding signal with VAX1 [7] is 7.03 upbm affinity estimate (log intensity, higher = more binding, comparable within an allelic series); with HOXC9 [8], 9.7 upbm affinity estimate (log intensity, higher = more binding, comparable within an allelic series); in the assay with VAX1 [9] it was 7.12 upbm affinity estimate (log intensity, higher = more binding, comparable within an allelic series); with VAX1 [10], 7.11 upbm affinity estimate (log intensity, higher = more binding, comparable within an allelic series).
On to AGAGGGGC, for which the binding signal was 8.19 upbm affinity estimate (log intensity, higher = more binding, comparable within an allelic series) in the assay with VENTX [1]; 8.56 upbm affinity estimate (log intensity, higher = more binding, comparable within an allelic series) in the assay with HOXB9 [11]; 8.3 upbm affinity estimate (log intensity, higher = more binding, comparable within an allelic series) in the assay with VENTX [3]; 8.07 upbm affinity estimate (log intensity, higher = more binding, comparable within an allelic series) with VENTX [4]; 8.46 upbm affinity estimate (log intensity, higher = more binding, comparable within an allelic series) with HOXB9 [12]; 9.48 upbm affinity estimate (log intensity, higher = more binding, comparable within an allelic series) with HOXD13 [13]. The binding signal is 9.71 upbm affinity estimate (log intensity, higher = more binding, comparable within an allelic series) with HOXD13 [14]; 9.59 upbm affinity estimate (log intensity, higher = more binding, comparable within an allelic series) with HOXD13 [15]; 8.41 upbm affinity estimate (log intensity, higher = more binding, comparable within an allelic series) in the assay with HOXB9 [16].
Turning to GCTTGGCC, the binding signal in the assay with VENTX [1] was 7.86 upbm affinity estimate (log intensity, higher = more binding, comparable within an allelic series); with SIX6 [17] it was 8.94 upbm affinity estimate (log intensity, higher = more binding, comparable within an allelic series); in the assay with HOXC9 [2], 9.68 upbm affinity estimate (log intensity, higher = more binding, comparable within an allelic series); with VENTX [3], 7.97 upbm affinity estimate (log intensity, higher = more binding, comparable within an allelic series); with SIX6 [18] it was 8.84 upbm affinity estimate (log intensity, higher = more binding, comparable within an allelic series); in the assay with HOXC10 [19], 10.1 upbm affinity estimate (log intensity, higher = more binding, comparable within an allelic series). Besides, the binding signal with SIX6 [20] is 8.96 upbm affinity estimate (log intensity, higher = more binding, comparable within an allelic series); with SIX6 [21], 8.86 upbm affinity estimate (log intensity, higher = more binding, comparable within an allelic series); with VENTX [4], 7.9 upbm affinity estimate (log intensity, higher = more binding, comparable within an allelic series); with SIX6 [22] it was 8.89 upbm affinity estimate (log intensity, higher = more binding, comparable within an allelic series); in the assay with SIX6 [23], 8.89 upbm affinity estimate (log intensity, higher = more binding, comparable within an allelic series); in the assay with SIX6 [24] it was 8.86 upbm affinity estimate (log intensity, higher = more binding, comparable within an allelic series). Also, the binding signal is 8.99 upbm affinity estimate (log intensity, higher = more binding, comparable within an allelic series) with SIX6 [25]; 9.01 upbm affinity estimate (log intensity, higher = more binding, comparable within an allelic series) with SIX6 [26]; 9.78 upbm affinity estimate (log intensity, higher = more binding, comparable within an allelic series) with HOXC9 [5]; 8.94 upbm affinity estimate (log intensity, higher = more binding, comparable within an allelic series) with SIX6 [27]; 9.65 upbm affinity estimate (log intensity, higher = more binding, comparable within an allelic series) with HOXC9 [6]; 10 upbm affinity estimate (log intensity, higher = more binding, comparable within an allelic series) with HOXC10 [28]. Besides, the binding signal in the assay with SIX6 [29] is 8.95 upbm affinity estimate (log intensity, higher = more binding, comparable within an allelic series); in the assay with PROP1 [30], 6.59 upbm affinity estimate (log intensity, higher = more binding, comparable within an allelic series); with SIX6 [31] it was 8.89 upbm affinity estimate (log intensity, higher = more binding, comparable within an allelic series); with PROP1 [32] it was 6.63 upbm affinity estimate (log intensity, higher = more binding, comparable within an allelic series); with SIX6 [33], 8.91 upbm affinity estimate (log intensity, higher = more binding, comparable within an allelic series); with HOXC9 [8], 9.69 upbm affinity estimate (log intensity, higher = more binding, comparable within an allelic series). Further, the binding signal in the assay with PROP1 [34] was 6.65 upbm affinity estimate (log intensity, higher = more binding, comparable within an allelic series).
